# Laboratory results published in PubChem BioAssay AID485273 (Sanford-Burnham Center for Chemical Genomics, 2010).
# About 1,500 (0.45%) of roughly 330,000 compounds were called active. No stated cut-off is given here; in the data, active means inhibition above about 45% (passing the limit was not always enough); inconclusive means no clear call, values can overlap the other calls. The sample as a whole holds a higher share of actives than the screen did.
# Target: Ubiquitin-conjugating enzyme E2 N (Homo sapiens) (UniProt P61088)
# Sequence (P61088 whole entry, looked up): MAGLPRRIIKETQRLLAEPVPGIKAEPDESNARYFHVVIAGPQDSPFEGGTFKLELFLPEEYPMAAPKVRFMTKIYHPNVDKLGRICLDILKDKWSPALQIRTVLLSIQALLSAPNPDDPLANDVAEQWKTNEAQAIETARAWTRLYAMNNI
# Test: UBC13 polyubiquitin chain formation inhibitors, primary screen, biochemical, TR-FRET, uHTS (AID 485273)
# Settings: at 20 µM, active compounds read high
row,Compound,inhibition
1,C#CCOCCOCCOCCNc1nc(N2CCN(C(=O)[C@H](C(C)C)n3cc(CCO)nn3)CC2)nc(N2CCN(C(=O)[C@H]([C@@H](C)CC)n3cc(CCCN=C(N)N)nn3)CC2)n1,19.7% (inactive)
2,COc1ccc(-n2nnnc2-c2nc3ccccc3s2)cc1,53.4% (active)
3,COc1ccc2sc(-c3ccccc3OC)c(-c3ccc(OCCN4CCCC4)cc3)c2c1,60.6% (active)
4,O=C(CN1CCSCC1)N/N=C/c1ccc(Cl)cc1,-14.1% (inactive)
5,CC(C)(C)c1ccc(S(=O)(=O)N2CCN(C(=O)c3ccc4c(c3)C(=O)N(Cc3ccncc3)C4=O)CC2)cc1,6.4% (inactive)
6,O=C(CCl)NNc1nc(-c2ccccc2)c2cc(Cl)ccc2n1,-10.6% (inactive)
7,O=C(O)/C(=C/c1cccnc1)NC(=O)c1ccccc1,7.7% (inactive)
8,CC(=O)c1ccc(OCCN2CCOCC2)cc1,-16.1% (inactive)
9,COc1cccc2sc3cc(NCC[C@@H]4CCCN4C)ccc3c(=O)c12,45.1% (active)
10,Cc1ccc(N(C(=O)Cc2cccs2)C(C(=O)NCC2CCCO2)c2ccncc2)cc1 (configuration not stated),-4.7% (inactive)
11,O=C(N/N=C/c1ccccn1)c1ccc(S(=O)(=O)N2CCCCCC2)cc1,-2.2% (inactive)
12,CC(OC(=O)CNC(=O)c1ccco1)C(=O)Nc1ccc(Cl)cn1 (configuration not stated),-3.2% (inactive)
13,Cc1ccccc1C(=O)O,-9% (inactive)
14,CCn1ccnc1CN1CCCC(C(=O)c2ccc3c4c(cccc24)CC3)C1 (configuration not stated),19.1% (inactive)
15,COc1cccc(CNS(=O)(=O)c2cc3c(cc2C)n(C)c(=O)c(=O)n3C)c1,20% (inactive)
16,NCC(=O)c1cccc2ccc[n+]([O-])c12,-7.7% (inactive)
17,CCN(CC)C(=O)N(CC)Cc1ccccc1,6.4% (inactive)
18,CCn1c(SCC(=O)Nc2cc(C)c(Cl)cc2OC)nnc1-c1ccco1,4.1% (inactive)
19,CCN(CC)CCC(c1cc(OC)c(OC)c(OC)c1)c1c(OC)cc(OC)c2c(-c3ccccc3)cc(=O)oc12 (configuration not stated),50.2% (active)
20,Cc1ccc(C(=O)N/C(=C/c2ccc(-c3cccc([N+](=O)[O-])c3)o2)C(=O)NCCCN(C)C)cc1,57% (active)
21,Cc1cccc(C(=O)OC(C)CN2CCN(C)CC2)c1 (configuration not stated),9.9% (inactive)
22,COc1ccc(C)cc1NC(=S)Nc1ccccc1SC,-7.3% (inactive)

row,Compound,inhibition
1,COc1cccc(CN(C)CC(O)COC(c2ccccc2)c2ccccc2C)c1 (configuration not stated),19.2% (inactive)
2,O=C(Nc1cccc(C(=O)NC2CC2)c1)c1ccc(F)c(S(=O)(=O)N2CCOCC2)c1,3.1% (inactive)
3,CC1CN(C(=O)CCC(=O)NCCCN2CCC(Cc3ccccc3)CC2)c2cc(Cl)ccc2O1 (configuration not stated),64.4% (active)
4,O=C1CC(Cc2ccc(Cl)cc2)C(=O)N1c1cc(Cl)ccn1 (configuration not stated),0% (inactive)
5,CCC1(CC)Cc2ccccc2-c2nc(CCl)[nH]c(=O)c21,9% (inactive)
6,O=C(c1ccc[nH]c1=S)N1CCN(S(=O)(=O)c2ccc(Br)cc2Cl)CC1,1.2% (inactive)
7,Cc1cc(C)c(SCCc2ccncc2)c(C)c1,5.6% (inactive)
8,Cc1cc(C)cc(OCC(=O)NCc2cc(C)nc3ccccc23)c1,7.7% (inactive)
9,Cc1c(C(=O)N2CCCC2)c(S(=O)(=O)NCC(C)c2ccccc2)c(C)n1C (configuration not stated),-2.8% (inactive)
10,CC(=O)c1ccc(NC(=O)c2sc3nc4n(c(=O)c3c2C)CCCCC4)cc1,-6.8% (inactive)
11,Cc1cccc(-c2nc3ccc(C(=O)NCCN4CCN(C)CC4)cc3nc2-c2cccc(C)c2)c1,57.2% (active)
12,Cc1ccc(NC(=O)c2cc([N+](=O)[O-])ccc2Cl)c(O)c1,2.4% (inactive)
13,CN(C)[C@@H]1C(=O)C(C(N)=O)=C(O)[C@@]2(O)C(=O)C3=C(O)c4c(O)ccc(Cl)c4[C@@H](O)[C@H]3C[C@@H]12,6.5% (inactive)
14,CC1(C)Cc2ccccc2-c2nc(CN3CCOCC3)[nH]c(=O)c21,-5.3% (inactive)
15,COc1ccccc1NC(=O)CSc1nnc(-c2ccoc2C)n1CCc1ccccc1,94.2% (active)
16,COc1cc(NC(=O)c2ccc(CNc3c(N4CCCC4)c(=O)c3=O)cc2)cc(OC)c1OC,-3.8% (inactive)
17,C#CCOCCOCCOCCNc1nc(N2CCN(C(=O)[C@H](CCC(=O)O)n3cc(CN)nn3)CC2)nc(N2CCN(C(=O)[C@H](CCC(=O)O)n3cc(CN)nn3)CC2)n1,2.2% (inactive)
18,CCCN1CCn2c3c(c4cc(Br)ccc42)CCCC31 (configuration not stated),-1.1% (inactive)
19,OC(CNCC1CCCO1)Cn1c2ccc(Br)cc2c2cc(Br)ccc21 (configuration not stated),57.5% (active)
20,O=C(c1ccc(F)cc1)N1CCC(C(=O)N2CCN(S(=O)(=O)c3ccccc3Br)CC2)CC1,13.6% (inactive)
21,CCCCCCCC1(C)NC(=O)N(CC(=O)Nc2cc(C)on2)C1=O (configuration not stated),3.7% (inactive)
22,CCCCN(C)CCCNC(=O)c1cc(-c2cccs2)nc2ccccc12,48.3% (active)

row,Compound,inhibition
1,CCN1C(=NCc2ccc(OC)cc2)N[C@@H](CCc2ccccc2)[C@H](C(=O)NCc2ccc(OC)cc2)[C@H]1C,48.7% (active)
2,C#CCOCCOCCOCCNc1nc(N2CCN(C(=O)C([C@@H](C)CC)n3cc(C(N)COC(=O)C(F)(F)F)nn3)CC2)nc(N2CCN(C(=O)[C@H](Cc3ccc(O)cc3)n3cc(C(N)[C@H](C)CC)nn3)CC2)n1 (some centres not stated),37.1% (inactive)
3,COc1ccc(N(C(=O)c2snc(C(N)=O)c2N)C(C(=O)NC2CCCC2)c2ccco2)cc1OC (configuration not stated),80.3% (active)
4,Cc1ccc(Nc2nc(N)nc(CN3CCN(Cc4ccccc4)CC3)n2)cc1Cl,8.9% (inactive)
5,O=C1c2cccc3cccc(c23)C(=O)N1CCCCCc1n[nH]c(=S)o1,-1.2% (inactive)
6,COc1ccc(N2CCN(CCNC(=O)Nc3cc(Cl)ccc3Cl)CC2)cc1,5.5% (inactive)
7,CC1CN(C(=O)CCC(=O)NCc2cccnc2)c2ccccc2O1 (configuration not stated),2.3% (inactive)
8,O=C(CCNS(=O)(=O)c1ccc(Br)cc1)NCC1CCCO1 (configuration not stated),1.5% (inactive)
9,CC(=O)NC(Cc1ccc(F)c(F)c1)C(=O)NC1CCN(c2nnnn2-c2ccccc2)CC1 (configuration not stated),-5.3% (inactive)
10,C#CCOCCOCCOCCNc1nc(N2CCN(C(=O)[C@H](C(C)C)n3cc(CCO)nn3)CC2)nc(N2CCN(C(=O)[C@H](C(C)C)n3cc(CCO)nn3)CC2)n1,-11.8% (inactive)
11,CCCCCCCCCCOC(=O)Cn1c(COc2ccc(C)cc2)[n+](C)c2ccccc21,44.2% (inactive)
12,c1ccc2c(CCN3CCNC[C@H]3Cc3cccc4ccccc34)cccc2c1,46.1% (active)
13,COc1ccc2sc(-c3ccc(S(C)(=O)=O)cc3)c(C#Cc3cncn3C)c2c1,47.1% (active)
14,Cn1c(SCC(=O)C(C)(C)C)nnc1-c1ccccn1,2.2% (inactive)
15,CC(C)n1cnc2c(Nc3cccc(Cl)c3)nc(N(CCO)CCCO)nc21,64.8% (active)
16,O=C(CSc1n[nH]c(-c2cccnc2)n1)Nc1ccnc2ccccc12,21.1% (inactive)
17,Cc1cc(C)n(CC(O)CN(c2ccccc2)S(=O)(=O)c2ccc3ccccc3c2)n1 (configuration not stated),-8.5% (inactive)
18,COc1ccc(C(CNC(=O)c2ccc(NS(=O)(=O)c3ccc(F)c(C)c3)cc2)N(C)C)cc1 (configuration not stated),40.3% (inactive)
19,CN(c1ccccn1)c1ncnc2[nH]ncc12,5.9% (inactive)
20,Cc1ncc(CO)c(/C=N/NC(=O)c2cccc(S(=O)(=O)N3CCCC3)c2)c1O,52.7% (active)
21,COc1ccc2sc(-c3ccc(S(C)(=O)=O)cc3)c(-c3ccc(C(N)=O)cc3)c2c1,38.5% (inactive)
22,CC[C@@H](C)[C@H](NC(=O)CCc1c(C)c2cc3c4c(oc3c(C)c2oc1=O)CCCC4)C(=O)O,2.9% (inactive)

row,Compound,inhibition
1,CC1(C)O[C@@H]2[C@H](O1)[C@@H](COS(=O)(=O)O)O[C@H]2n1cnc2c(=O)[nH]cnc21,-0.9% (inactive)
2,COc1ccccc1N1CCN(C(=O)c2cc(=O)c3cc(C)cc(C)c3o2)CC1,-5.8% (inactive)
3,CC(C)Cc1oc(C(=O)O)cc1CN,-1.6% (inactive)
4,C=CCn1c(=S)sc2c(=O)[nH]c(C)nc21,-13.8% (inactive)
5,O=C(COc1ccc2ccc(=O)oc2c1)NCC(O)c1ccccc1 (configuration not stated),4.2% (inactive)
6,C=CCn1c(SCc2ccc(Cl)c(Cl)c2)nnc1C(CO)NC(=O)c1ccc(OC)cc1 (configuration not stated),15.9% (inactive)
7,O=C(CCC(=O)c1ccccc1)NCc1cccc(C(F)(F)F)c1,-0.5% (inactive)
8,O=C(c1ccccc1)N1CCC(CC2CC(c3ccc(Cl)cc3)=NO2)(C(=O)NCC2CCCCC2)CC1 (configuration not stated),4.7% (inactive)
9,Cc1ccc2c(C)c(C(=O)N3CCC(N4CCC(C(=O)NC5CC5)CC4)CC3)oc2c1,-16.4% (inactive)
10,COc1ccc(C2=NN(c3nc4ccccc4s3)C(=O)C2)cc1,-13.1% (inactive)
11,O=C(O)c1ccc(F)c(S(=O)(=O)Nc2ccccc2)c1,4% (inactive)
12,O=C(NC(=O)c1cc(OCC(F)(F)F)ccc1OCC(F)(F)F)Nc1ccccc1,2.9% (inactive)
13,CCn1c(CNC(=O)c2cc(OC)c(OC)c(OC)c2)cc2cc(C)ccc21,5.6% (inactive)
14,CCN1CCN(CCNC(=O)c2ccc(/C=C3/Sc4ccccc4N(Cc4cccc(C)c4)C3=O)cc2)CC1,50.8% (active)
15,Cc1c(Cl)cnc(NC(=O)COC(=O)C2CCCC2)c1Cl,3.7% (inactive)
16,CC(C)Nc1ccc(-n2nc3ccccc3[n+]2[O-])cc1,0.3% (inactive)
17,CC(C)C[C@H](CO)Nc1nc(N(C)c2cccc(Cl)c2)c2ncn(C(C)C)c2n1,24.1% (inactive)
18,C#CCOCCOCCOCCNc1nc(N2CCN(C(=O)[C@H](CO)n3cc([C@@H](N)C(C)C)nn3)CC2)nc(N2CCN(C(=O)[C@H](CCC(=O)O)n3cc([C@@H](N)[C@H](C)CC)nn3)CC2)n1,8.2% (inactive)
19,CCCC(=O)N(CCN1CCOCC1)c1nc2ccc(OCC)cc2s1,-2.6% (inactive)
20,COc1ccccc1-c1sc2ccccc2c1-c1ccc(C(C)=O)cc1,47.4% (active)
21,COc1ccccc1-c1sc2ccccc2c1C#CC1(O)CCCCC1,-2.3% (inactive)
